Data on five molecules can be found in PubChem BioAssay.

Calls of active or inactive are those of the source. Unless noted, the rule behind the calls is not given here.

Experiment [1] is described as follows: compounds binding Alexa647 anti-His antibody – biochemical, small-molecule microarray, 635 nm fluorescence, artefact control for SMM control protein annotation, primary screen (AID 1128).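 Note: score merges feature fluorescence with signal-to-noise for each printed compound spot.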 The conditions noted are these: higher = more signal.
The test system of experiment [2] is Human papillomavirus type 1a E7 protein (residues 1-88). Kind of experiment: HPV1a E7 small-molecule binders, primary screen, biochemical, small-molecule microarray, residues 1-88, 635 nm (AID 1129). The conditions noted are these: small-molecule microarray binding, fluorescence 635 nm; higher = more signal.
Experiment [3] has as its target Focal adhesion kinase 1 (Homo sapiens) (UniProt Q05397). Description: PTK2 protein binding on printed compound slides – biochemical, small-molecule microarray, 635/667 nm fluorescence, BSA, DTT, primary screen (AID 1130).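 Note: composite of spot emission at 667 nm and signal to noise over triplicate slides.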 Conditions: 635 nm fluorescence, higher = more signal.
Experiment [4] concerns Fibrinogen (Alexa647-labelled). Description: Alexa647-fibrinogen binding to printed small molecules – biochemical, small-molecule microarray, 635/667 nm fluorescence, artefact control for SMM control-protein annotation, profiling panel (AID 1131).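 Note: z-score merges 667 nm fluorescence with per-spot signal-to-noise over triplicate slides.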 Conditions: fibrinogen-A647 binding fluorescence, higher = more signal.
Experiment [5] addresses Follistatin (Homo sapiens) (UniProt P19883). Description: FST protein binding to printed compounds – biochemical, small-molecule microarray, 635/667 nm fluorescence, primary screen (AID 1132). The conditions noted are these: 635 nm fluorescence, higher = more signal.
Experiment [6] addresses Fibroblast growth factor 2 (Homo sapiens) (UniProt P09038). Description: basic fibroblast growth factor binding to printed compounds – biochemical, small-molecule microarray, 635/667 nm fluorescence, primary screen (AID 1133). Conditions: FGF2, fluorescence 635/667, higher = more signal.
Experiment [7] can be described thus: JC-1 mitochondrial potential readout, lung cancer cells – cell-based, A549, JC-1 fluorescence, basal, 24 h, 100 nL, profiling panel (AID 1138).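 Note: A549 lung adenocarcinoma cells under basal conditions with no added stimulus; test concentration not given here.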 Conditions: higher = more signal.
In another experiment the test system is Lefty1. Description: Lefty1 protein binding to printed compounds – biochemical, small-molecule microarray, 635/667 nm fluorescence, primary screen (AID 1139). Conditions: fluorescence 635/667, higher = more signal.
The test system of experiment [8] is wheat germ agglutinin (Triticum aestivum), Alexa647-labelled. Description: Alexa647-WGA lectin binding to printed small molecules – biochemical, small-molecule microarray, 635/667 nm fluorescence, artefact control for SMM control-protein annotation, profiling panel (AID 1140).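 Note: score merges 667 nm feature emission with signal to noise over triplicate slides.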 The conditions noted are these: WGA-A647 binding, 635 nm fluorescence, higher = more signal.

Experiment [9] concerns the target Luciferin 4-monooxygenase (Photinus pyralis) (UniProt P08659). Kind of experiment: inhibition of purified Photinus pyralis luciferase – biochemical, luminescence, purified enzyme, 2006 set, primary screen (AID 1141).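 Note: cell-free assay with purified firefly luciferase at 100 ng per well in PBS; test concentration not given here.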 The conditions noted are these: purified firefly luciferase, SteadyGlo luminescence, 30 min; higher = more signal, called active from +8 up or from −8 down.

For experiment [10], the system named is Wnt5a (protein binding on small-molecule microarray). Kind of experiment: small molecules binding Wnt5a protein – biophysical, small-molecule microarray, 635/667 nm fluorescence, primary screen (AID 1142).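 Note: fluorescence read at 667 nm with signal to noise per printed feature.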 The conditions noted are these: 635 nm fluorescence, higher = more signal.
Experiment [11] is described as follows: ATP-based viability of Huh7 replicon cells – cell-based, CellTiter-Glo luminescence, basal, 48 h, cytotoxicity control for HCV replication inhibitor project, primary screen (AID 1143).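 Note: Huh7 hepatoma cells carrying a hepatitis C replication reporter with no stimulus; test concentration not given here.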 The conditions noted are these: higher = more signal, called active from +8 up or from −8 down. Background: In antiviral work, replicon cells carry a viral genome segment that copies itself.

Experiment [12] is described as follows: Pseudomonas biofilm growth suppression – PAO1 strain, BacTiter-Glo luminescence, LB-PBS, primary screen (AID 1144). Conditions: P. aeruginosa PAO1 biofilm, 12 h, higher = more signal.
Experiment [13] in a line: basal CRE-LacZ reporter activity in PC12 – cell-based, unstimulated, primary screen (AID 1145). The conditions noted are these: no forskolin, luminescence, 4.5 h, higher = more signal, called active from +8 up or from −8 down.
The nature of experiment [14]: forskolin-driven CRE-LacZ activity in PC12 – cell-based, CRE-LacZ reporter, forskolin-stimulated, primary screen (AID 1146).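 Note: PC12 cells with 6xCRE LacZ reporter stimulated by forskolin 10 µM; beta-galactosidase reporter signal reflecting CREB driven transcription.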 The conditions noted are these: luminescence, 4.5 h, higher = more signal, called active from +8 up or from −8 down.
Experiment [15] deals with Streptavidin (Streptomyces avidinii) (UniProt P22629). Kind of experiment: compounds binding control protein streptavidin – biophysical, small-molecule microarray, 635/667 nm fluorescence, artefact control for SMM compound annotation, primary screen (AID 1147).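 Note: signal reflects streptavidin binding to arrayed compounds as a control protein.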 Conditions: higher = more signal.
Experiment [16] in a line: probe aInhba binding on compound microarray – biochemical, small-molecule microarray, 635/667 nm fluorescence, primary screen (AID 1148).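 Note: score merges 667nm spot fluorescence with signal-to-noise for antibody binding to printed compounds.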 The conditions noted are these: higher = more signal.
The target of experiment [17] is Torsin-1A (Homo sapiens) (UniProt O14656). Description: TOR1A wild-type binding on microarray – cell lysate, small-molecule microarray, lysate, 635/667 nm, primary screen (AID 1149). The conditions noted are these: COS7 hTOR1A-WT lysate, 635 nm fluorescence, higher = more signal.
The target is the same in experiment [18]. Kind of experiment: torsin A mutant lysate binding on microarrays – cell lysate, small-molecule microarray, COS7 lysate, 635/667 nm fluorescence, primary screen (AID 1150).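 Note: score pools 667 nm emission and signal to noise measuring lysate protein binding.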 Conditions: COS7 hTOR1A mutant lysate, 635 nm fluorescence, higher = more signal.
The subject of experiment [19] is Sonic hedgehog protein (Shh). Kind of experiment: Sonic hedgehog microarray binding compounds – biochemical, small-molecule microarray, 635/667 nm fluorescence, primary screen (AID 1151).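 Note: Shh protein binding to compounds spotted on small-molecule microarray slides; score combines spot fluorescence intensity with signal-to-noise across triplicate slides.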 The conditions noted are these: 635 nm fluorescence, higher = more signal.

Chain of Torsin-1A (Homo sapiens) (O14656 whole entry, looked up): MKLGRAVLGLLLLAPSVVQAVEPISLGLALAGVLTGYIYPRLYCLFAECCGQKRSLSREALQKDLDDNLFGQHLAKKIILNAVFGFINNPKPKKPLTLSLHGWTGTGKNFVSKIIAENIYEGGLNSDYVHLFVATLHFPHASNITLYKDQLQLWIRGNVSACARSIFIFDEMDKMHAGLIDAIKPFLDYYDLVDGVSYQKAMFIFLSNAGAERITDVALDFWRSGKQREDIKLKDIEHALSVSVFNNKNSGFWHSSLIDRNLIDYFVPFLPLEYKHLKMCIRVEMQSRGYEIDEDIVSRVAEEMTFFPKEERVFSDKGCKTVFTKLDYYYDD
Chain of Fibroblast growth factor 2 (Homo sapiens) (P09038 whole entry, looked up): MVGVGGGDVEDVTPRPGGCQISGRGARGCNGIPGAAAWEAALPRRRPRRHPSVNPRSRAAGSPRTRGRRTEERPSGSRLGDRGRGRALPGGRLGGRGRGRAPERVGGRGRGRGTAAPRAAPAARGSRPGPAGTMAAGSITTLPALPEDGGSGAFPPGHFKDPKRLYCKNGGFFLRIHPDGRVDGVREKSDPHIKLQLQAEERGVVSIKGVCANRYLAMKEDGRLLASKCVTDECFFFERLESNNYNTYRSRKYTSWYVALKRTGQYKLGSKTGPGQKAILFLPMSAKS
Chain of Focal adhesion kinase 1 (Homo sapiens) (Q05397 whole entry, looked up): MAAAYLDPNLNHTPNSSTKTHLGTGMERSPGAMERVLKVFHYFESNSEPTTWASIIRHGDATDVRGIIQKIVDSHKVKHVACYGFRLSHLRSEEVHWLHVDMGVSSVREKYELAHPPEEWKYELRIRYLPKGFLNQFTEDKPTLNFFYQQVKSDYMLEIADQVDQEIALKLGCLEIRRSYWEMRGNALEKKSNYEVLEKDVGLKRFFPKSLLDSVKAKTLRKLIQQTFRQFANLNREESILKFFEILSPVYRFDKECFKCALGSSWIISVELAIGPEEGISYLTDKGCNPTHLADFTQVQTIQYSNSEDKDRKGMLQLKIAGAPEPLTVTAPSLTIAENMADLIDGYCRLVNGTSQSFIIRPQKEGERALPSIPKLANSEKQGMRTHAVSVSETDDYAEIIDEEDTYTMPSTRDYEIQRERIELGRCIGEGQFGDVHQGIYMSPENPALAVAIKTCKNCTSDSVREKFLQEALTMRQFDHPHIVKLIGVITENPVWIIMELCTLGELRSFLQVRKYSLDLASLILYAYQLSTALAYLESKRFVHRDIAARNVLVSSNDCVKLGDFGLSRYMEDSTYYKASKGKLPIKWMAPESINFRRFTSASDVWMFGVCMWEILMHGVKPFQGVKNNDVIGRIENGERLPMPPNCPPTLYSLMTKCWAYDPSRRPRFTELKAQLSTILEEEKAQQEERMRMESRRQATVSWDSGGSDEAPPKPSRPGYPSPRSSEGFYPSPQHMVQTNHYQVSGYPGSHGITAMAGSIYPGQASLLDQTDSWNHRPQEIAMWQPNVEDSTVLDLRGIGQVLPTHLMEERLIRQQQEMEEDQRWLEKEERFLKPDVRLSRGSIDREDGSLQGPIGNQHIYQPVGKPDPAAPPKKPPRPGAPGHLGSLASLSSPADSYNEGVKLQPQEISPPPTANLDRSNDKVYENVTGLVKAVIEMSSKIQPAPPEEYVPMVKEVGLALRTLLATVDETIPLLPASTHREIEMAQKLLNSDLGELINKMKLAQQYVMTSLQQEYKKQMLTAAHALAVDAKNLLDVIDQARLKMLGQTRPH
Chain of Streptavidin (Streptomyces avidinii) (P22629 whole entry, looked up): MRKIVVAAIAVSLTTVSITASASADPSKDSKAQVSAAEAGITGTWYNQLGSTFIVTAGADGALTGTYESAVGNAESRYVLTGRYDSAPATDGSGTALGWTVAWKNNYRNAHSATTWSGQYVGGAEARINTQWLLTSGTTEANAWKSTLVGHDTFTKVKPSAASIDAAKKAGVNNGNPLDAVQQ
Chain of Follistatin (Homo sapiens) (P19883 whole entry, looked up): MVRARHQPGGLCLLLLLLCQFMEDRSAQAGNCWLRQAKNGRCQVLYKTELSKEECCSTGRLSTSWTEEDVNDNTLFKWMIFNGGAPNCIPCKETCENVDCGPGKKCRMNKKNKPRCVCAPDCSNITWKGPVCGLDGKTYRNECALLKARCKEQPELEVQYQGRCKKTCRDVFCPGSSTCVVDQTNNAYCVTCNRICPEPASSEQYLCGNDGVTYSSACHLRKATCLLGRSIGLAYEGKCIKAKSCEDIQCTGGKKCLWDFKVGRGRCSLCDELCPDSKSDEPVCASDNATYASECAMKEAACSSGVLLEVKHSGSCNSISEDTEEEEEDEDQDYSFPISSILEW
Chain of Luciferin 4-monooxygenase (Photinus pyralis) (P08659 whole entry, looked up): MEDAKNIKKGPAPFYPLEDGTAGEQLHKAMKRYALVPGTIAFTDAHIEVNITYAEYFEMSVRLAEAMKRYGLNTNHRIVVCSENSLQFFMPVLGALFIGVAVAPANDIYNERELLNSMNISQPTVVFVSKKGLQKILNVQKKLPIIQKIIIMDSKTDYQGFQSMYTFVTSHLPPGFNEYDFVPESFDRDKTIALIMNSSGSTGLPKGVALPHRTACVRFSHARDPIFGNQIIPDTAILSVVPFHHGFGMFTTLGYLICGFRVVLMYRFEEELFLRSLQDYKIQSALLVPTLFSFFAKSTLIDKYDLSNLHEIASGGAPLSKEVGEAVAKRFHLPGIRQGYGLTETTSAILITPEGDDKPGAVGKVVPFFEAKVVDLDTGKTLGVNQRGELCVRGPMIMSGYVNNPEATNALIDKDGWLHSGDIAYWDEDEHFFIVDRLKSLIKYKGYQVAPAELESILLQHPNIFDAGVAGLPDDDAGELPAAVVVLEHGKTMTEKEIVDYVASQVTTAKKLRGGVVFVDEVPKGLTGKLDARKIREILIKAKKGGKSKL

As for `C=CC[C@]12N=C(c3ccc(OCCCO)cc3)O[C@H]1c1ccccc1N(Cc1ccccc1)C2=O`, the composite z-score in [1] is 1.74; in experiment [2], 0.998; in experiment [3] it was 0.804; in [4], -0.0608; in experiment [5] it was 1.29; in experiment [6] it was 1.34. For the same molecule, the composite z-score in the experiment with Lefty1 was -0.0331; in [8], 0.442; in experiment [10], 0.373; in experiment [15] it was -0.255; in experiment [16], 0.153; with Torsin-1A (Homo sapiens) [17] it was 0.35. The composite z-score with Torsin-1A (Homo sapiens) [18] worked out at 1.04; in experiment [19] it was 0.351. Also, the z-score was -1.21 in experiment [7]; -4.07 (inactive) in experiment [9]; -3.92 (inactive) in experiment [11]; 0.71 (inactive) in experiment [12]; -0.389 (inactive) in [13]; -1.64 (inactive) in experiment [14].

For `C=C(CCCC)C(=O)CC[C@H](OC(=O)c1cccnc1)c1ccccc1OCCO`, the composite z-score in experiment [1] was 0.984; in experiment [2] it was -0.513; in experiment [3], 0.0467; in [4], -0.633; in experiment [5] it was 0.537; in experiment [6], 1.32. The composite z-score was 0.785 in the experiment with Lefty1; 0.14 in experiment [8]; 0.218 in [10]; -0.423 in experiment [15]; -0.128 in experiment [16]; 1.07 with Torsin-1A (Homo sapiens) [17]. For the same molecule, the composite z-score in the experiment with Torsin-1A (Homo sapiens) [18] was 0.218; in [19], 0.552. In addition, the z-score in experiment [7] is 1.08; in experiment [9], -0.288 (inactive); in experiment [11], -2.15 (inactive); in experiment [12], -0.0162 (inactive); in [13] it was 2.21 (inactive); in experiment [14], 1.94 (inactive).

For the molecule `COCCOC(=O)N1C(=O)[C@@]2(c3ccccc31)[C@H](c1ccccc1OCCO)N1[C@H](c3ccccc3)[C@H](c3ccccc3)OC(=O)[C@H]1[C@@H]2C(=O)Nc1nc2ccccc2s1`, the composite z-score stood at 1.04 in [1]; 1.19 in experiment [2]; 0.445 in experiment [3]; 0.994 in experiment [4]; 1.35 in experiment [5]; 1.03 in experiment [6]. Besides, the composite z-score with Lefty1 came to 1.34; in experiment [8], 1.18; in experiment [10] it was 0.212; in experiment [15], 1.14; in experiment [16], 0.113; with Torsin-1A (Homo sapiens) [17], 0.421. For the same molecule, the composite z-score came to 1.25 with Torsin-1A (Homo sapiens) [18] and 1.81 in experiment [19]. Moreover, the z-score in [7] was -1.91; in experiment [9], -2.37 (inactive); in experiment [11] it was -3.78 (inactive); in experiment [12], -0.868 (inactive); in experiment [13], -0.0566 (inactive); in [14], 2.86 (inactive).

Take `C#CCN(Cc1ccccc1Br)C(/C=C/c1ccccc1)CO` (stereo not given): the composite z-score was 0.448 in experiment [1]; -0.265 in [2]; -0.102 in [3]; -0.171 in [4]; -0.523 in [5]; 0.774 in [6]. For the same molecule, the composite z-score was 0.0437 with Lefty1; -0.618 in experiment [8]; -0.15 in [10]; -0.175 in [15]; -0.283 in experiment [16]; 0.0428 with Torsin-1A (Homo sapiens) [17]. Besides, the figures for the composite z-score (with Torsin-1A (Homo sapiens) [18]; in experiment [19]) were -0.653 and -0.0683, respectively. Moreover, the z-score is -1.01 in [7]; 0.0615 (inactive) in experiment [9]; -4.79 (inactive) in [11]; 0.825 (inactive) in experiment [12]; 5.19 (inactive) in [13]; -1.04 (inactive) in experiment [14].

With `O=C1[C@H]2C=C(Br)[C@H](C[C@@H]2c2ccccc2)[C@@]12CO2`, the composite z-score in experiment [1] is 0.828; in experiment [2], 0.253; in [3], 0.004; in [4], -0.0786; in [5], 1.14; in [6], 0.402. For the same molecule, the composite z-score in the experiment on Lefty1 is 0.785; in experiment [8], -0.21; in experiment [10], 0.127; in experiment [15], 0.105; in experiment [16] it was 0.0528; with Torsin-1A (Homo sapiens) [17] it was 0.175. Also, the composite z-score in the experiment with Torsin-1A (Homo sapiens) [18] amounted to 0.273; in [19] it was 0.982. In addition, the z-score is -0.0698 in [7]; 0.266 (inactive) in [9]; -0.856 (inactive) in experiment [11]; 0.552 (inactive) in experiment [12]; 1.58 (inactive) in [13]; 4.2 (inactive) in experiment [14].
